Data as given in PubChem BioAssay.
Active and inactive are the calls of the source.

Key:
[1] = E. coli DRC41 culture turbidity changes, primary screen, E. coli filamentation inducer project, strain DRC41, OD650, 48 h (AID 1152);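 note: E. coli MC1000 strain DRC41 lacking acrAB efflux pump and sulA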; conditions: E. coli DRC41 (acrAB sulA), higher = more signal, called active from +8 up or from −8 down
[2] = small-molecule binders of probe aLefty1, primary screen, biochemical, small-molecule microarray, 635/667 nm fluorescence (AID 1153); conditions: higher = more signal;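 note: score merges spot fluorescence with signal-to-noise ratio from the scanned slide images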
[3] = PSAC antagonists in infected red cells, primary screen, cell-based, P. falciparum Indochina, OD700, 1 h (AID 1154); conditions: P. falciparum Indochina infected RBC osmotic lysis, higher = more signal, called active from +8 up or from −8 down
[4] = PSAC antagonists in infected red cells, primary screen, cell-based, P. falciparum Indochina, OD700, 2 h (AID 1155);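 note: lysis reports solute entry through the parasite surface anion channel PSAC; channel blockers reduce lysis of infected cells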; conditions: P. falciparum Indochina infected erythrocytes, osmotic lysis OD700; higher = more signal, called active from +8 up or from −8 down
[5] = osmotic lysis modulators in infected erythrocytes, primary screen, PSAC antagonist project, cell-based, P. falciparum Indochina, OD700, 3 h (AID 1156); conditions: higher = more signal, called active from +8 up or from −8 down
[6] = PSAC antagonists in infected red cells, primary screen, cell-based, P. falciparum Indochina, OD700, 18 h (AID 1157); conditions: P. falciparum Indochina infected erythrocytes, osmotic lysis OD700, 18 h; higher = more signal, called active from +8 up or from −8 down
[7] = modulators of S6 phosphorylation in cells, primary screen, cell-based, A549, cytoblot, luminescence, serum-stimulated (AID 1158); conditions: A549 phospho-S6 cytoblot, 5 h, higher = more signal;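 note: serum-stimulated A549 lung adenocarcinoma cells; signal is phosphorylated S6 detected by cytoblot immunostaining with HRP secondary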
[8] = molecular target: NADPH oxidase 2 (Homo sapiens) (UniProt P04839); experiment: NOX2-dependent H2O2 signal modulators, primary screen, NOX inhibitor project, cell-based, HEK293-NOX2, PMA-stimulated, Amplex Red fluorescence (AID 1159); conditions: 45 min, higher = more signal, called active from +8 up or from −8 down; note: test concentration not given here
Chain of NADPH oxidase 2 (Homo sapiens) (P04839 whole entry, looked up): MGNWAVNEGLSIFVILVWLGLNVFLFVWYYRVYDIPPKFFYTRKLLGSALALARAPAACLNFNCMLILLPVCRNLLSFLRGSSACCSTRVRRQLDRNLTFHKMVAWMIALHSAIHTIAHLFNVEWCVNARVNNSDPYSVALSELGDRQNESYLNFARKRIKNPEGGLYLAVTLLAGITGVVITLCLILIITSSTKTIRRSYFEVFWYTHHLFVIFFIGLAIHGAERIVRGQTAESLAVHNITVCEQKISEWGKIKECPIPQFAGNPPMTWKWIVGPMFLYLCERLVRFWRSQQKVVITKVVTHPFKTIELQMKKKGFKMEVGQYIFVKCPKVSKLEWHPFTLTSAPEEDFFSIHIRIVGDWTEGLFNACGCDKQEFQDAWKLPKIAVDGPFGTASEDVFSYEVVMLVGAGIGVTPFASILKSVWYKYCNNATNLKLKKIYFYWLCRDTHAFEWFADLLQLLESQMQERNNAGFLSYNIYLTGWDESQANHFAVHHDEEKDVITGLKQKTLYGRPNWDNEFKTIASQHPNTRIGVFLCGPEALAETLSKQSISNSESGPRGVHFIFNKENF

[9] = molecular target: NADPH oxidase 4 (Homo sapiens) (UniProt Q9NPH5); experiment: NOX4-dependent H2O2 signal modulators, primary screen, NOX inhibitor project, cell-based, HEK293-NOX4, tetracycline-induced, Amplex Red fluorescence (AID 1160); conditions: 45 min, higher = more signal, called active from +8 up or from −8 down
Chain of NADPH oxidase 4 (Homo sapiens) (Q9NPH5 whole entry, looked up): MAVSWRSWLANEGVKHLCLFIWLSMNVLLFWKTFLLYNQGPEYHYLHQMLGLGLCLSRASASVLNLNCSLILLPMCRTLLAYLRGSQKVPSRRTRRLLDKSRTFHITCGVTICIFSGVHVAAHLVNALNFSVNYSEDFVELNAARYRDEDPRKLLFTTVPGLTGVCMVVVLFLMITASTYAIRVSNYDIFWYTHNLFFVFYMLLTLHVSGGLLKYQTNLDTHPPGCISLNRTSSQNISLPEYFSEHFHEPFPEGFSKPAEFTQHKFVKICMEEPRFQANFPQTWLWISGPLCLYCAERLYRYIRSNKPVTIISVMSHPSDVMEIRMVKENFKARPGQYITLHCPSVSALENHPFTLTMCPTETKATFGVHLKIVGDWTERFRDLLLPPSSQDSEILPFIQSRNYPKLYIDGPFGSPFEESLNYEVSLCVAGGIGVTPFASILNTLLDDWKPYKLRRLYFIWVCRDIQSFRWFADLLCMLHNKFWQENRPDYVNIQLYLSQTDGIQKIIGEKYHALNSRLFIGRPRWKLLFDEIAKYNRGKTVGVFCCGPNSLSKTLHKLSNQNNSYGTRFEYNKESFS

[10] = molecular target: NADPH oxidase 5 (Homo sapiens) (UniProt Q96PH1); experiment: NOX5-dependent H2O2 signal modulators, primary screen, NOX inhibitor project, cell-based, HEK293-NOX5, Amplex Red fluorescence (AID 1161); conditions: HEK293-NOX5, ionomycin, 45 min, higher = more signal
Chain of NADPH oxidase 5 (Homo sapiens) (Q96PH1 whole entry, looked up): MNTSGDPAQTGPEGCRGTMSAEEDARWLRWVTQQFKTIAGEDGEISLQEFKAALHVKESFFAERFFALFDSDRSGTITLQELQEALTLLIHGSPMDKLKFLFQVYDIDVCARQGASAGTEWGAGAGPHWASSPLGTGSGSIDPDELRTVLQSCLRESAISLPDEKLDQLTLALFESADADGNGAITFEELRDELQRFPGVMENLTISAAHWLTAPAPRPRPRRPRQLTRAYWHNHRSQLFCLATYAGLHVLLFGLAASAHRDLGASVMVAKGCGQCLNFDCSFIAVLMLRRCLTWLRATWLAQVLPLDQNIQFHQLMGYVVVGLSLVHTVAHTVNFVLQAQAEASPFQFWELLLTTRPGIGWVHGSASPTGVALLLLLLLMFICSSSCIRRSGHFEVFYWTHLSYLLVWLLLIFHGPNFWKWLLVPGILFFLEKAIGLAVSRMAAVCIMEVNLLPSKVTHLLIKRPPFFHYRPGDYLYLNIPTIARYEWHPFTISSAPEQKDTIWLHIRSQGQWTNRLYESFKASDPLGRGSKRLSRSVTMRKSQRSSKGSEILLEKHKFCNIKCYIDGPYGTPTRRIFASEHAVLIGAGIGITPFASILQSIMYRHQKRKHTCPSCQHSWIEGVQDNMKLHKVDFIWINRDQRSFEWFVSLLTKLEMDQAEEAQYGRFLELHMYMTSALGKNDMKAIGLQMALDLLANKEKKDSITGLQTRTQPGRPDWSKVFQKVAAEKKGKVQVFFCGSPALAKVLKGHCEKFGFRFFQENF

[11] = A549 cell viability effects, profiling panel, calcein-AM fluorescence, 48 h, basal (AID 1162); conditions: higher = more signal; note: test concentration not given here
[12] = adipocyte viability effects, profiling panel, cell-based, 3T3-L1 adipocytes, calcein-AM fluorescence, 48 h, basal (AID 1163); conditions: 3T3-L1 adipocytes viability, higher = more signal; note: test concentration not given here
[13] = HepG2 cell viability effects, profiling panel, calcein-AM fluorescence, 48 h, basal (AID 1164); conditions: higher = more signal; note: test concentration not given here
[14] = MM1S cell viability effects, profiling panel, calcein-AM fluorescence, 48 h, basal (AID 1165); conditions: higher = more signal;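 note: viability of MM1S multiple myeloma cells under basal unstimulated conditions; test concentration not given here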
[15] = basal RPMI8226 viability, no added stimulus, profiling panel, cell-based, calcein-AM fluorescence, 48 h, PK04 Diversity Set (AID 1166); conditions: RPMI8226 myeloma viability, higher = more signal;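 note: cells grown under basal conditions without added stimulus; test concentration not given here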
[16] = basal HepG2 mitochondrial membrane potential changes, profiling panel, cell-based, JC-1 fluorescence, 24 h, 100 nL compound (AID 1167); conditions: higher = more signal; note: test concentration not given here
[17] = basal 3T3-L1 adipocyte mitochondrial potential changes, profiling panel, cell-based, JC-1 fluorescence, 3T3-L1 adipocytes, 24 h, 100 nL compound (AID 1168); conditions: JC-1 mitochondrial fluorescence, higher = more signal, called active from +8 up or from −8 down; note: test concentration not given here
[18] = basal RPMI8226 mitochondrial membrane potential changes, profiling panel, cell-based, JC-1 fluorescence, 24 h, 100 nL compound (AID 1169); conditions: RPMI8226 myeloma, JC-1 mitochondrial potential fluorescence, higher = more signal; note: test concentration not given here
[19] = basal MM1S mitochondrial membrane potential changes, profiling panel, cell-based, JC-1 fluorescence, 24 h, 100 nL compound (AID 1170); conditions: higher = more signal; note: test concentration not given here
[20] = A549 lung cancer cell viability effects, profiling panel, resazurin fluorescence, 24 h, PK04 Diversity Set (AID 1171); conditions: higher = more signal, called active from +8 up or from −8 down; note: test concentration not given here

| Structure (SMILES) | z-score [1] | composite z-score [2] | z-score [3] | z-score [4] | z-score [5] | z-score [6] | z-score [7] | z-score [8] | z-score [9] | z-score [10] | z-score [11] | z-score [12] | z-score [13] | z-score [14] | z-score [15] | z-score [16] | z-score [17] | z-score [18] | z-score [19] | z-score [20] |
| --- | --- | --- | --- | --- | --- | --- | --- | --- | --- | --- | --- | --- | --- | --- | --- | --- | --- | --- | --- | --- |
| C=CCC(OC(C)=O)[C@@H]1[C@@H](N(Cc2ccc(-c3ccccc3)cc2)C(=O)c2ccc(-c3ccccc3)cc2)c2cc(OCCCO)ccc2N1C(=O)c1ccc2ccccc2c1 (stereo not given in full) | -0.75 (inactive) | 0.445 | 0.225 (inactive) | -0.135 (inactive) | -0.503 (inactive) | -0.0602 (inactive) | 0.6 | 0.707 (inactive) | 0.987 (inactive) | 0.99 | -0.77 | 0.676 | 0.313 | -0.531 | -0.685 | 1.42 | -0.645 (inactive) | 0.795 | 0.563 | 0.204 (inactive) |
| C=CC[C@@]1(C(=O)NCCCOC)N=C(c2ccc(OCCCO)cc2)O[C@@H]1c1ccccc1 | 1.3 (inactive) | 0.611 | 21.7 (active) | 7.55 (inactive) | 1.32 (inactive) | 0.406 (inactive) | 1.54 | -0.393 (inactive) | 0.523 (inactive) | 0.754 | 0.689 | 0.457 | 0.83 | 0.611 | 0.751 | -0.166 | 1.21 (inactive) | -0.323 | 0.193 | -0.706 (inactive) |
| CC(C)=C1C(=O)C(c2ccccc2)=C2CN3C(=O)N(CCc4ccccc4)C(=O)[C@]3(Cc3ccc(C(F)(F)F)cc3)[C@H]21 | -2.19 (inactive) | 0.522 | 22.3 (active) | 5.86 (inactive) | 0.511 (inactive) | 1.21 (inactive) | -0.558 | -0.12 (inactive) | -1.21 (inactive) | -0.226 | 0.549 | 0.66 | -0.232 | -1.14 | -1.16 | -1.5 | -0.876 (inactive) | -0.699 | -0.746 | -0.327 (inactive) |
| O=C1C[C@]2(c3ccc([N+](=O)[O-])cc3)C(=O)N(C3CC3)c3cc(CO)ccc3[C@H]2N1CC12CC3CC(CC(C3)C1)C2 | -0.829 (inactive) | 0.599 | 0.617 (inactive) | -0.0621 (inactive) | 0.474 (inactive) | 0.255 (inactive) | 0.204 | 1.36 (inactive) | -1.64 (inactive) | 0.0712 | 0.207 | 0.368 | -0.67 | 0.352 | -0.947 | -0.148 | -0.837 (inactive) | 0.787 | -1.1 | -0.452 (inactive) |
| C=CCC(OC(C)=O)[C@@H]1[C@@H](N(Cc2cccc3ccccc23)C(=O)Cc2ccc(OC)cc2)c2cc(OCCCO)ccc2N1C(=O)c1ccc(-c2ccccc2)cc1 (stereo not given in full) | -0.62 (inactive) | 0.0429 | 0.0926 (inactive) | 0.299 (inactive) | -0.278 (inactive) | 0.263 (inactive) | 0.0614 | -1.33 (inactive) | -0.257 (inactive) | -1.21 | -0.433 | 1.12 | 0.256 | -0.47 | 0.0509 | 2.36 | 0.286 (inactive) | 0.0206 | 0.621 | 0.48 (inactive) |
| COC(=O)[C@@]1(Cc2ccc(F)cc2)[C@H]2c3cc(C(=O)N4CCCC4)n(CCc4c[nH]c5ccccc45)c3C[C@H]2CN1C(=O)c1ccccc1 | -2.35 (inactive) | 1.04 | 2.02 (inactive) | 0.946 (inactive) | 0.805 (inactive) | 1.06 (inactive) | -0.142 | 0.515 (inactive) | 0.988 (inactive) | 1.9 | -1.41 | -0.743 | -1.33 | -1.57 | -3.02 | 0.28 | -0.222 (inactive) | -0.915 | -1.21 | -1.22 (inactive) |
| C=C(/C(=C/C[C@H](OC(C)=O)c1ccc(CO)o1)c1cnc2ccccc2c1)C(C)C | -0.0554 (inactive) | 0.215 | 3.56 (inactive) | 0.625 (inactive) | 0.589 (inactive) | 0.0124 (inactive) | 0.38 | -0.306 (inactive) | -0.246 (inactive) | -0.219 | -0.166 | 0.283 | -0.7 | -1.36 | -1.47 | -1.36 | -0.524 (inactive) | 0.867 | 0.246 | 0.643 (inactive) |
| Cc1ccc(S[C@]2(C(=O)O)CC(=O)N(C3CCCCC3)[C@@H]2c2ccc(CO)cc2I)cc1 | 0.263 (inactive) | 0.32 | 9.32 (active) | 0.692 (inactive) | 0.796 (inactive) | 0.99 (inactive) | 0.0559 | 3.66 (inactive) | -2.04 (inactive) | -1.86 | -0.756 | 0.505 | -0.561 | -2.64 | -2.13 | -1.1 | -0.343 (inactive) | -0.278 | 0.0653 | 0.808 (inactive) |
| COC(=O)[C@@]1(Cc2ccc(OC)cc2)[C@H]2c3cc(C(=O)N4CCCC4)n(CCc4c[nH]c5ccc(O)cc45)c3C[C@H]2CN1C(=O)c1ccccc1 | -0.0255 (inactive) | 0.302 | 8.22 (active) | 0.847 (inactive) | 1.27 (inactive) | 1.11 (inactive) | -0.029 | -0.648 (inactive) | -6.51 (inactive) | -3.5 | 1.06 | -0.226 | 0.8 | -0.927 | 0.305 | 0.873 | -0.793 (inactive) | -0.259 | -0.401 | 0.521 (inactive) |
